High-throughput results from PubChem.
SMN2 splice up – SMN2 splice variant enhancement | HEK293 SMN2-luciferase splicing reporter, luminescence, 30-36 h | Potency, µM (highest dose often 46.1 µM), for the others: at the highest dose activity change, positive = activation, usual class: activators | hit rate 2.8% among 210,000 | AID 1458; further: % of control where 0% means no effect; nearly all actives have a fitted effect of over 55% in size
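qHTS luciferase splicing reporter: luminescence rises when SMN2 exon 7 is included in transfected HEK293 cells. Compound exposure lasted 30-36 h at 37C, with 4.5 mM final sodium butyrate as control, followed by a ONE-Glo read.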
NPC1 promoter act – activators of NPC1 promoter. Huh7 NPC1 promoter luciferase reporter, 24 h. Potency, µM (top dose mostly 9.22 µM), for inactives: top-dose activation, hits mostly activators. hit rate 2.4% among 320,000. AID 485313; further: % of control where 0% means no effect; nearly all actives have a fitted effect of over 60% in size
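Huh7 cells stably carrying NPC1 promoter–luciferase, plated in Opti-MEM with 10% FBS for 2 h, were exposed to compound in DMSO for 24 h at 37 °C; luciferase reagent was added for 10 min and luminescence read.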
KinaseGlo FLuc – counter-screen: inhibitors of Kinase-Glo firefly luciferase; Q27757; Kinase-Glo luciferase, ATP luminescence, 8 min; Potency, µM (top dose mostly 38.3 µM), inactives show top-dose activity change, negative = inhibition, usual class: inhibitors; hit rate 0.28% among 200,000; AID 1379; further: on the % scale 0 is the no-effect control and ±100 the full control effect; nearly all actives have a fitted effect of over 60% in size
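Light output from Kinase-Glo luciferase with luciferin and 10 uM ATP in 50 mM imidazole pH 7.2, KCl, MgCl2, Tween 20, BSA; compound pin-delivered, 8-min ambient incubation, then luminescence read.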
FLuc modulator – counter-screen for miR-21 project: firefly luciferase inhibitors or activators; P08659; purified FLuc, Km substrates, luminescence inhibition; Potency, µM (top dose mostly 57.5 µM), for the others: at the top dose activity change, negative = inhibition, usual class: inhibitors; hit rate 6.9% among 360,000; AID 588342;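 further: plate controls were vehicle for no effect and reference inhibitor for full effect; nearly all actives have a fitted effect of over 55% in size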
Target sequence (P08659 whole entry, looked up): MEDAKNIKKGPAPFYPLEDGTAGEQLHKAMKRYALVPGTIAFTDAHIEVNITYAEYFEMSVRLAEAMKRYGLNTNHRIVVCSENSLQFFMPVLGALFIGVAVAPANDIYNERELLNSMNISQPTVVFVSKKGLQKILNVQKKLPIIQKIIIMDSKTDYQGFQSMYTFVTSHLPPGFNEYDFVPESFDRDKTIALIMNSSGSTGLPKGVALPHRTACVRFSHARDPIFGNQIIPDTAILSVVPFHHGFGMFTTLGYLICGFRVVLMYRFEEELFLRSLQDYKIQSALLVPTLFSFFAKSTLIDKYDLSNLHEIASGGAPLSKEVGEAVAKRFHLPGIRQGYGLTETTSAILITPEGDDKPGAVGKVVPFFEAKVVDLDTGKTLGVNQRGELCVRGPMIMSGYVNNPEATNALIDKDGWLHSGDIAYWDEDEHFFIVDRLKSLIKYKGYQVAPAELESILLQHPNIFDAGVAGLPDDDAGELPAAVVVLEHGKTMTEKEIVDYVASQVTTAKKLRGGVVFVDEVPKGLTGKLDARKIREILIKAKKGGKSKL
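Purified P. pyralis luciferase (10nM final) with 10uM D-luciferin and 10uM ATP (Km levels) in 50mM Tris acetate pH 7.5, 10mM Mg acetate, 0.01% Tween-20, 0.05% BSA; qHTS 6-point titration, ~60 µM downward; luminescence read.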
ELG1 genotox – genotoxicity induction in ELG1-luciferase HEK293T cells. Potency, µM (highest dose often 46 µM), for inactives: top-dose activity change, positive = activation, hits mostly activators. HEK293T ELG1-luciferase reporter, luminescence, 16 h. hit rate 1.3% among 330,000; further: % of control where 0% means no effect; nearly all actives have a fitted effect of over 60% in size
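Cells (2,000/well) expressing the ELG1-luciferase fusion are dosed by pin tool and kept 16 hr at 37 °C, 5% CO2. Signal comes from ONE-Glo luciferase reagent after 30 min at room temperature.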
Rab9 promoter act – activates the Rab9 promoter. Huh7 Rab9 promoter-luciferase reporter, luminescence, 24 h. Potency, µM (series often up to 9.22 µM), for inactives: at the top dose activation, negative = inhibition, hits mostly activators. hit rate 2.8% among 320,000; further: % of control where 0% means no effect; nearly all actives have a fitted effect of over 60% in size
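Measured in stably transfected Huh7 cells bearing a Rab9 promoter–luciferase construct: 24 h compound treatment at 37 °C, followed by luminescence detection.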
Active calls of the source: *; ? = inconclusive; nt = not tested or not shown; [ ] = another dose, or the depositor's remark. Sampled rows, rich in hits. Any-hit rate of the full collection: about 7.5%. The call rests on the fitted dose curve; in most records, active means well fitted curve in the direction sought with a large enough effect; inconclusive means small, poorly fitted or top-dose-only effect, or another doubt; inactive means no such curve, though single readings can be large; an effect the other way counts as inactive or inconclusive. Potency means the concentration at half of the fitted maximal effect.

SMILES	SMN2 splice up	NPC1 promoter act	KinaseGlo FLuc	FLuc modulator	ELG1 genotox	Rab9 promoter act
O=C(N/N=C/c1ccccn1)c1cc(C2CC2)[nH]n1	?	?	-6%	19µM*	18µM*	1.6µM*
O=C(Nc1nc(=O)c2ccccc2s1)c1ccc(Cl)cc1	13µM*	2.8µM*	-2%	1.1µM*	1.8µM*	2.5µM*
O=c1[nH]c2cc3ccccc3cc2nc1C(F)(F)F	-2%	0%	1%	-20%	-3%	3%
Fc1ccccc1/C=N/Nc1nc2ccccc2o1	nt	2.8µM*	nt	3µM*	?	2.2µM*
O=C(Nc1nnc(SCC(=O)N2CCCCC2)s1)c1ccccc1F	nt	12%	nt	24µM*	10%	17%
CCOCCn1c(=O)c2c(nc3n2CC(C)CN3Cc2ccccc2)n(C)c1=O (stereo unspecified)	nt	0%	nt	3%	-4%	0%
Nc1ccc2oc(-c3ccccc3Cl)nc2c1	2.8µM*	?	-10%	1.3µM*	3.7µM*	0.45µM*
O=C(N/N=C/c1ccc([N+](=O)[O-])o1)c1ccc(NS(=O)(=O)c2cccs2)cc1	nt	-2%	nt	?	-11%	2%
COc1ccc(CN2CCCC(C(=O)Nc3cccc(-n4cnnn4)c3)C2)c(C)c1C (stereo unspecified)	nt	-2%	nt	2%	-4%	-3%
C(=N/Nc1nc(-c2ccccc2)cc(-c2ccccc2)n1)/c1cccnc1	2.5µM*	18%	-8%	2.7µM*	1%	26%
CCOC(=O)N/N=C\c1cccc(OC)c1OC/C=C/c1ccccc1	nt	4%	nt	9.5µM*	-4%	9%
O=C(c1ccccc1)N1N=C(c2ccccc2)CC1(O)C(F)(F)F (stereo unspecified)	nt	1%	nt	2%	0%	-3%
O=C(Nc1ccc2c(c1)OCO2)c1ccccc1	nt	1.8µM*	nt	9.5µM*	?	1.1µM*
CCOC(=O)c1cc2c(OC)ccc(OC)c2n1CC(=O)c1ccccc1	nt	-1%	nt	0%	-3%	0%
Cc1ccc(NS(=O)(=O)c2ccc(Cl)c(C(=O)Nc3cccc(C(=O)O)c3)c2)cc1	nt	-1%	nt	-14%	1%	0%
CCNc1nc(N)nc(Oc2ccc(C(=O)OC)cc2)n1	25µM*	?	-2%	19µM*	12µM*	3.2µM*
NC(=O)C(C(=O)/C=C/c1ccc(Cl)cc1)=C1SCCS1	nt	-11%	nt	?	2%	-17%
CN(C)C(=O)c1ccc2c(c1)N(CC(=O)NCc1ccc(F)cc1)C(=O)C1CCCCN21 (stereo unspecified)	nt	nt	nt	-1%	nt	nt
CC1=NN(c2ccccc2)C(=O)/C1=C/c1cccs1	3%	9%	-1%	8.5µM*	17%	-2%
Cc1cc(C)c2c(N)c3cccc(C)c3nc2n1	18µM*	-24%	11%	-13%	-10%	-36%
CCCCc1nc2cc(C(=O)N3CCC(O)CC3)ccc2o1	nt	1.6µM*	nt	11µM*	?	2µM*
Cc1ccc2cc(NC(=O)c3cccc(F)c3)ccc2n1	nt	0.63µM*	nt	2.7µM*	2.6µM*	0.56µM*
Cc1ccc(C(=O)N/N=C\C=C\c2ccccc2[N+](=O)[O-])cn1	-7%	3%	1%	-6%	0%	7%
Cc1cc(/C=N/NC(N)=O)c(C)n1-c1ccc(F)cc1	-28%	0%	-1%	-10%	4%	-1%
CC(=O)Nc1cccc(NC(=O)Nc2cccc(F)c2)c1	nt	5%	nt	9.5µM*	9%	3%
SMILES	SMN2 splice up	NPC1 promoter act	KinaseGlo FLuc	FLuc modulator	ELG1 genotox	Rab9 promoter act
O=C1CCC(C(=O)Nc2cccc3ccccc23)N1 (stereo unspecified)	7.9µM*	-2%	0%	3%	3%	-2%
COc1cc2c(cc1OC)CN(C(=O)CN1CCN(S(=O)(=O)c3ccccc3Br)CC1)CC2	nt	-2%	nt	1%	-4%	-5%
CCOC(=O)c1c(C)[nH]c(/C(C)=N/O)c1C	-4%	17%	-2%	-15%	-9%	11%
Cn1c(=N)n(CC(=O)c2ccc(Cl)c(Cl)c2)c2ccccc21	nt	?	nt	0.38µM*	?	?
Cc1cccc(C(=O)N/N=C/c2ccc[nH]2)c1	9%	5%	-4%	?	13%	0%
S=c1[nH]nc(-c2ccccc2)n1/N=C/c1ccc(-c2ccccc2Cl)o1	?	-5%	1%	-6%	-8%	-3%
O=C(Nc1ccc(CN2CCOCC2)cc1)c1ccc(Br)o1	nt	3.2µM*	nt	19µM*	?	?
Cn1nccc1C(=O)Oc1ccc(/C=N/NC(=O)c2ccccc2O)cc1	-17%	-1%	-2%	17µM*	2%	9%
Cc1cccc(NC(=O)c2c(O)c3ccccc3n(C)c2=O)c1	nt	2.8µM*	nt	?	?	2µM*
CS(=O)(=O)n1nc(OC(=O)c2cccc3ccccc23)cc1N	5%	7%	-1%	17µM*	5%	27%
Cc1ccc(NC(=O)Cn2nnc(C(=O)NCc3ccc(Cl)cc3)c2N)cc1F	nt	-4%	nt	0%	0%[9.26 µM]	-5%
C/C(=N\OCc1ccc(C#N)cc1)c1ccccc1	16µM*	?	-12%	11µM*	18µM*	3.2µM*
COc1cccc(-c2ccc(-c3noc(-c4cccs4)n3)c(OC)n2)c1	nt	21%	-3%	11µM*	?	26%
CC1=NOC(=O)/C1=C\c1ccc(-c2ccccc2Br)o1	-19%	-10%	-20%	11µM*	-15%	-13%
Cc1ccc(C(=O)N2CCCN(c3nc4cc5c(cc4cc3C#N)OCO5)CC2)cc1	nt	0%	nt	-13%	-3%	7%
CCCCN(C(=O)COC(=O)COc1c(C)cc(C)cc1C)c1c(N)n(CCC)c(=O)[nH]c1=O	nt	-5%	nt	0%	5%	-7%
COC(=O)c1cc2c(s1)CS(=O)C2 (stereo unspecified)	?	2.5µM*	0%	13µM*	?	4µM*
O=C(O)c1cc(-c2cc3ccccc3o2)nn1-c1ccccc1	13%	-4%	2%	?	5%	14%
Nc1c(C(=O)N/N=C/c2ccccc2)cnn1-c1ccccc1	nt	1.1µM*	nt	5.4µM*	?	0.63µM*
COc1ccccc1C(=O)NNC(=O)c1ccccc1F	25µM*	?	-21%	15µM*	?	29%
CC1CCCCN1C(=O)COC(=O)CNC(=O)c1sc2ccccc2c1Cl (stereo unspecified)	nt	0%	nt	?	-2%	-4%
O=C(C1=C(O)C(=O)N(CC2CCCO2)C1c1ccc(Cl)cc1Cl)c1ccco1 (stereo unspecified)	nt	0%	nt	4%	1%	1%
O=C(Nc1ccc2c(c1)OCCO2)C(=O)NC1CC1	nt	?	nt	4.8µM*	?	2.8µM*
FC(F)(F)c1cccc(-c2nn[nH]n2)c1	4%	-1%	1%	?	2%	7%
